For 19 compounds, Potency and activity, negative = cell killing results are on record in PubChem BioAssay (NCATS).

One assay concerns HeLa. In words: Primary qHTS to identify gynecologic anti-cancer compounds using libraries of approved drugs and bioactive compounds (AID 1345084). Also: nearly all actives have a fitted effect of over 55% in size. The note with it: Gynecologic cancer cell panel viability, ATPlite luminescence, 48 h; series mostly up to 57.5 µM. In a few lines:
(§1)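 ATP-based viability (ATPlite), 1,000 cells/well, 16 h pre-incubation, 48 h compound at 37 C, 5% CO2, 15 min RT before read.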

The next assay relates to Hek293T. Described as above. The settings on record: Gynecologic cancer cell panel viability, ATPlite luminescence, 48 h, control line for the selectivity index; series mostly up to 57.5 µM. The essentials: as §1
The test system of the next assay is JEG-3. The assay is described as above. The settings on record: Gynecologic cancer cell panel viability, ATPlite luminescence, 48 h; series mostly up to 57.5 µM. In a few lines:
as §1

The subject of a further assay is PA-1. Described as above. The settings on record: Gynecologic cancer cell panel viability, ATPlite luminescence, 48 h; series mostly up to 57.5 µM. In a few lines: as §1
The test system of the next assay is SKOV3. Described as above. The settings on record: Gynecologic cancer cell panel viability, ATPlite luminescence, 48 h; series mostly up to 57.5 µM. In a few lines: as §1
In the next assay the test system is Tov-21-G. The assay is described as above. The settings on record: Gynecologic cancer cell panel viability, ATPlite luminescence, 48 h; series mostly up to 57.5 µM. In a few lines: as §1
For the next assay, the system named is Tov112D. Described as above. The settings on record: Gynecologic cancer cell panel viability, ATPlite luminescence, 48 h; series mostly up to 57.5 µM. The essentials: as §1
The subject of a further assay is OV90. The assay is described as above. The settings on record: Gynecologic cancer cell panel viability, ATPlite luminescence, 48 h; series mostly up to 57.5 µM. The essentials: as §1
Assay [1] in a line: Drug repurposing screens with cells derived from glioblastoma tumor samples (AID 1345199). Also: nearly all actives have a fitted effect of over 40% in size. The settings on record: GBM patient neurospheres viability, ATP luminescence, 48 h. In a few lines: (§2)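 Primary testing used CD133+ neurospheres from four GBM patients, seven concentrations, 48 h exposure and ATP-based viability; confirmation added three slower-growing patient lines.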
Another assay relates to astro. Described as above. The settings on record: viability, ATP luminescence, 48 h; series mostly up to 45.9 µM. In a few lines: as §2
Setting [2] is: at 45.9 µM (top of the series), tumour line B.
[3] abbreviates: at 45.9 µM (top of the series), tumour line D.
Where [4] appears, read: at 46.1 µM (top of the series), tumour line C.
Where [5] appears, read: at 20 µM (top of the series), tumour line C.
Setting [6] is: at 21.2 µM (top of the series), tumour line B.
Where [7] appears, read: at 21.2 µM (top of the series), tumour line D.
The mark [8] stands for this setting: at 21.3 µM (top of the series), tumour line A.

Records with an inconclusive call do not appear. Unmarked numbers belong to inactive results. Activity calls are given as the source filed them. Calls follow the shape of the dose curve; as a rule, active = well fitted curve in the direction sought with a large enough effect; inconclusive = small, poorly fitted or top-dose-only effect, or another doubt; inactive = no such curve, though single readings can be large; an effect the other way counts as inactive or inconclusive.
% is scaled to controls: 0 for no effect and ±100 for the full control effect; potency is read from the fitted curve at half-maximal effect.

Consider `CCCOC(C(=O)OC1CCN(C)CC1)(c1ccccc1)c1ccccc1`, for which the Potency result in the assay with HeLa, in the assay on Hek293T, with JEG-3, in the assay with PA-1, in the assay on SKOV3 and with Tov-21-G was “inactive” in each case. The Potency result in the assay on Tov112D was “inactive”.

For `CCCCCCCCCCCCCCCCCC(=O)OCC(O)CO` (stereo not given), the Potency result in the assay with HeLa, with Hek293T, in the assay with JEG-3, in the assay on OV90, in the assay on SKOV3 and in the assay on Tov-21-G was “inactive” each time. In addition, the Potency result in the assay on Tov112D and in the assay on astro was “inactive” each time. The figures for the activity, negative = cell killing in assay [1] (setting [2]), in assay [1] (setting [3]) and in assay [1] (setting [4]) were -5.26%, -15.3% and 1%, respectively.

Turning to `Cc1cc(N)c2cc(NC(=O)Nc3ccc4nc(C)cc(N)c4c3)ccc2n1`, the Potency result in the assay with HeLa, with Hek293T, with JEG-3, with PA-1, in the assay with SKOV3 and with Tov112D was “inactive” each time.

Regarding `COC1=CC(=O)C[C@@H](C)[C@]12Oc1c(Cl)c(OC)cc(OC)c1C2=O`, the Potency result with HeLa, with Hek293T, in the assay with JEG-3, with OV90 and with SKOV3 was “inactive” throughout. The activity, negative = cell killing is -17.6% in assay [1] (setting [2]), -7.65% in assay [1] (setting [3]) and -2.75% in [1] (setting [4]).

Turning to `C[C@@H](CN(C)C)CN1c2ccccc2Sc2ccccc21`, the Potency result in the assay with HeLa, in the assay on Hek293T, with JEG-3, with PA-1, with Tov-21-G and with Tov112D was “inactive” throughout. Also, the Potency result with astro is “inactive”. The Potency in the assay with SKOV3 was 17.8 µM (active); in [1] (tumour line A), 8.91 µM (active). Further, the activity, negative = cell killing in assay [1] (setting [5]) was 31.6%; in assay [1] (setting [6]) it was -28.5%.

As to `CC1(C)O[C@@H]2C[C@H]3[C@@H]4CCC5=CC(=O)CC[C@]5(C)[C@@]4(F)[C@@H](O)C[C@]3(C)[C@]2(C(=O)CCl)O1`, the Potency result with HeLa, in the assay with Hek293T, with JEG-3, in the assay with PA-1, in the assay on SKOV3 and with Tov-21-G was “inactive” in each case. The Potency result in the assay with Tov112D and with astro was “inactive” in each case. In addition, the activity, negative = cell killing in assay [1] (setting [5]) was -1.51%; in assay [1] (setting [6]), -4.88%; in [1] (setting [7]), 2.26%; in [1] (setting [8]) it was 3.38%.

For the compound `CN1CCCC(CC2c3ccccc3Sc3ccccc32)C1` (stereo not given), the Potency entry with HeLa, with Hek293T, in the assay with JEG-3, in the assay with PA-1, in the assay on Tov-21-G and in the assay on Tov112D was “inactive” in each case. Moreover, the activity, negative = cell killing in assay [1] (setting [5]) was 5.58%. Moreover, the results for the Potency in assay [1] (tumour line A) and in assay [1] (tumour line B) were 2.24 µM (active) and 12.6 µM (active), respectively.

With `CC(=O)Oc1ccc2c(c1)CC[C@@H]1[C@@H]2CC[C@]2(C)[C@@H](O)CC[C@@H]12`, the Potency in the assay with HeLa was 6.31 µM (active); in assay [1] (tumour line A) it was 12.6 µM (active). The Potency result in the assay on Hek293T, with JEG-3, in the assay on OV90, with SKOV3 and with Tov-21-G was “inactive” in each case. Moreover, the activity, negative = cell killing in assay [1] (setting [4]) was -5.95%.

For `Clc1ccc2c(c1)CCc1cccnc1C2=C1CCNCC1`, the Potency entry with HeLa, in the assay on Hek293T, in the assay on JEG-3, in the assay with PA-1, in the assay with Tov-21-G and with Tov112D was “inactive” in each case. Besides, the activity, negative = cell killing in assay [1] (setting [4]) is 0.244%. The Potency in assay [1] (tumour line A) is 5.01 µM (active); in assay [1] (tumour line B), 12.6 µM (active); in assay [1] (tumour line D) it was 20 µM (active).

As to `C[C@]12CC[C@@H]3c4ccc(O)cc4CC[C@H]3[C@@H]1C[C@@H](O)[C@@H]2O`, in the assay on HeLa, the Potency was 31.6 µM (active). The Potency entry with Hek293T, with JEG-3, with OV90, with SKOV3, in the assay with Tov-21-G and in the assay with Tov112D was “inactive” throughout. Moreover, the activity, negative = cell killing in assay [1] (setting [2]) is -9.53%; in assay [1] (setting [3]), -17.2%; in [1] (setting [4]), 22.1%.

Consider `O=C1c2ccccc2C(=O)C1c1ccccc1`, for which the Potency entry with HeLa, in the assay with Hek293T, with JEG-3, with OV90, in the assay with PA-1 and in the assay with Tov-21-G was “inactive” each time. Also, the Potency result with Tov112D and with astro was “inactive” each time. For the same compound, the activity, negative = cell killing in [1] (setting [5]) is 22.2%; in assay [1] (setting [6]) it was -2.67%; in assay [1] (setting [7]) it was -10.9%.

As for `C#C[C@]1(O)CC[C@H]2[C@@H]3CCC4=CC(=O)CC[C@@H]4[C@H]3CC[C@@]21C`, the values for the Potency with HeLa and in the assay on PA-1 were 3.55 µM (active) and 17.8 µM (active), respectively. The Potency result in the assay with Hek293T, in the assay on JEG-3, in the assay on SKOV3, in the assay with Tov-21-G, in the assay with Tov112D and in the assay with astro was “inactive” throughout. For the same compound, the values for the activity, negative = cell killing in [1] (setting [2]), in assay [1] (setting [3]) and in assay [1] (setting [4]) were -9.83%, 3.81% and -18.8%, respectively.

For the compound `CC(=O)Oc1ccc(C(=C2CCCCC2)c2ccc(OC(C)=O)cc2)cc1`, the Potency result in the assay on HeLa, with Hek293T, with JEG-3, in the assay with PA-1, in the assay on SKOV3 and in the assay with Tov-21-G was “inactive” each time. Also, the Potency entry in the assay on Tov112D is “inactive”. Besides, the activity, negative = cell killing in assay [1] (setting [2]) is -19.5%; in assay [1] (setting [3]), -13.6%; in assay [1] (at 46 µM (top of the series), tumour line A), -21.3%.

For the compound `CCN(CC)CCOC(=O)C(c1ccccc1)C1CCCCC1` (stereo not given), the Potency result in the assay with HeLa, in the assay with Hek293T, with JEG-3, in the assay with PA-1, in the assay on SKOV3 and in the assay with Tov-21-G was “inactive” in each case. Also, the Potency result in the assay on Tov112D and with astro was “inactive” each time. Also, the activity, negative = cell killing in [1] (setting [2]) is -15%. The Potency in assay [1] (tumour line A) is 20 µM (active).

As to `CCN(CCCCOC(=O)c1ccc(OC)c(OC)c1)C(C)Cc1ccc(OC)cc1` (stereo not given), the Potency entry in the assay with HeLa, in the assay on Hek293T, with JEG-3, in the assay with PA-1, with SKOV3 and in the assay on Tov-21-G was “inactive” throughout. The Potency entry in the assay on Tov112D was “inactive”. The activity, negative = cell killing in assay [1] (setting [5]) is -2.24%; in assay [1] (setting [6]), -9.34%. Also, the Potency in assay [1] (tumour line A) is 5.62 µM (active).

As to `CCCCOc1cc(C(=O)NCCN(CC)CC)c2ccccc2n1`, the activity, negative = cell killing in assay [1] (setting [6]) was -15.3%.

Consider `Cc1c(N(C)CS(=O)(=O)O)c(=O)n(-c2ccccc2)n1C`, for which the values for the activity, negative = cell killing in assay [1] (setting [6]), in assay [1] (setting [7]) and in assay [1] (setting [8]) were -9.28%, -9.47% and -23.9%, respectively.

Consider `CCCCCCCCCCCCCCCC[N+](C)(C)CCN(Cc1ccc(OC)cc1)c1ncccn1`, for which the Potency in assay [1] (tumour line B) was 14.1 µM (active).

In the case of `CNCCC=C1c2ccccc2CCc2ccccc21`, the Potency in [1] (tumour line B) was 22.4 µM (active).
